# VP16 counter: inhibits Gal4-VP16 luciferase reporter, ROR gamma counter-screen; Drosophila S2 Gal4-VP16 UAS-luciferase, luminescence, 20 h; Potency, µM (doses to about 53.6 µM), for inactives: at the top dose activity, negative = inhibition, usual class: inhibitors; 3.5% of 310,000 active; AID 2546;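 further: Gal4-VP16 expression switched on by copper sulfate through the metallothionein promoter; nearly all actives have a fitted effect of over 50% in size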
# Sfp PPTase inh: blocks B. subtilis Sfp PPTase activity; Biochemical Sfp PPTase activity, qHTS; Potency, µM, without a hit: largest response in the series, negative = inhibition, actives largely listed as inhibitors; 3.5% of 310,000 active; AID 1490;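 further: the enzyme is Sfp with the accession as filed and its product quenches rhodamine fluorescence; 0% = enzyme reaction without inhibitor and -100% = no enzyme wells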
#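 Compounds were incubated with enzyme (final 15 nM) for 15 min at room temperature before substrate addition started the reaction. Fluorescence at 525 nm excitation, 598 nm emission was recorded immediately and after 30 minutes.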
# RORg inh: inhibitors of mouse ROR gamma transcriptional activity. Drosophila S2 Gal4-RORgamma UAS-luciferase reporter, 20 h. AID 2551. 5.4% of 310,000 active. P51450. Potency, µM (doses to about 53.6 µM), inactives show top-dose activity change, negative = inhibition, usual class: inhibitors; further: nearly all actives have a fitted effect of over 60% in size
# Target sequence (P51450 whole entry, looked up, the tested form may be a part): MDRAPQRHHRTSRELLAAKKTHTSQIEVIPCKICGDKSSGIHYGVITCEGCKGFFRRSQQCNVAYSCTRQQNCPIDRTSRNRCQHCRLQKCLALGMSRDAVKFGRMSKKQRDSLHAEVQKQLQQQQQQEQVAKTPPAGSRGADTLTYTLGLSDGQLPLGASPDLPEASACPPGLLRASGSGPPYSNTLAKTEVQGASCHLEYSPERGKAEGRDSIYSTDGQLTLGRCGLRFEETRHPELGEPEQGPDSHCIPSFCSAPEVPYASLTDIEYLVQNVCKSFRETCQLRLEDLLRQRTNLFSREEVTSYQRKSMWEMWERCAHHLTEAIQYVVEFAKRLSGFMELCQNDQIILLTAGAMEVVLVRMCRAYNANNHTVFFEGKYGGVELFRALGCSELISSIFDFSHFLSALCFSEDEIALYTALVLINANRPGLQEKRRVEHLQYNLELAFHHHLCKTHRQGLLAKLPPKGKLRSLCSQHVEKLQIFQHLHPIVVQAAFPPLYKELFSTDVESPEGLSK
#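 In this cell-based reporter format, copper sulfate (700 uM final) drives Gal4–ROR gamma fusion expression from a metallothionein promoter in Drosophila Schneider cells; compounds preincubated 1 hr, reporter read after 20 hr at ambient temperature.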
# PLK1 PBD inh: blocks phosphopeptide binding to human PLK1 polo-box domain | Potency, µM, for the others: max response, negative = inhibition, hits mostly inhibitors | Plk1 PBD binding of FITC phosphopeptide, fluorescence polarization | 2.8% of 360,000 active; further: series mostly up to about 57 µM; nearly all actives have a fitted effect of over 65% in size
# ALDH1A1 inh: ALDH1A1 (human) enzyme inhibition. P00352. Purified ALDH1A1, NADH fluorescence, propionaldehyde substrate. Potency, µM (series often up to 75.3 µM), without a hit: at the highest dose activity, negative = inhibition, actives largely listed as inhibitors. 7.3% of 220,000 active. AID 1030; active means well fitted inhibition curve with a large enough effect, not every such curve was filed as active; inconclusive means small, poorly fitted or top-dose-only effect, or another doubt; inactive means no such curve, though single readings can be large or run the other way;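 further: plate controls were no enzyme wells and a reference inhibitor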
# An asterisk follows results filed as active; ? = inconclusive; / = no result given; ! = not confirmed by another sample; [ ] = remark or other dose. A selection: hits, their analogues and other compounds. The true share with any hit is near 12%. Unless noted, the call rests on the fitted dose curve; in most records, active means well fitted curve in the direction sought with a large enough effect; inconclusive means small, poorly fitted or top-dose-only effect, or another doubt; inactive means no such curve, though single readings can be large; an effect the other way counts as inactive or inconclusive. Unless noted, on the % scale 0 is the no-effect control and ±100 the full control effect; potency means the concentration at half of the fitted maximal effect.
SMILES,VP16 counter,Sfp PPTase inh,RORg inh,PLK1 PBD inh,ALDH1A1 inh
CC(=O)c1cc(CN2CCC(N3CCC(C(=O)NC(C)C)CC3)CC2)cs1,-3%,19%,3%,6%,3%
O=C(CNC(=S)NC(=O)c1ccco1)c1ccccc1,-9%,-20%,?,-4%,20µM*
COc1ccc(CN2CC(=O)N(c3ccccc3C)C2=S)cc1OC,6%,-3%,-1%,0%,11%
O=[N+]([O-])c1ccc(N2CCCC2)c([N+](=O)[O-])c1,/,/,/,8%,/
N#Cc1ccccc1OCC(=O)Nc1nc(-c2ccccn2)cs1,/,/,/,27µM*,/
Cc1ccc([C@@H]2C[C@H]3[C@@H](CN2S(=O)(=O)c2ccc(C)cc2)C(=O)C[C@@H](c2ccc(C)cc2)N3S(=O)(=O)c2ccc(Cl)cc2)cc1,/,/,/,-13%,/
O=C(O)CSc1nnc(COc2ccc([N+](=O)[O-])cc2)n1-c1ccccc1,5%,19%,-7%,-7%,20µM*
CC1=C(C(=O)OCc2ccccc2)C(c2ccc([N+](=O)[O-])cc2)NC(=O)N1CCCC(=O)O (stereo not drawn),3%,-13%,-30%,0%,/
COc1cc(C2C3C(=O)N(Cc4ccccc4)C(=O)C3ON2c2ccccc2)cc(OC)c1O (stereo not drawn),4%,-9%,16%,-8%,?
c1ccc(CSc2ncnc3c2oc2ccccc23)cc1,/,/,/,-17%,/
O=C(Oc1ccc2ccc(=O)oc2c1)c1ccccc1,4%,-6%,-9%,0%,/
Cn1ccc2c(/C=C/c3ccc(F)cc3)cc3c(c21)C1CCC3O1 (stereo not drawn),/,/,/,-6%,/
c1ccc(-c2cn3nc4c(nc3n2)CCCC4)cc1,?,79µM*,5µM*,-21%,?
CCCCCCCCN1C(=O)[C@H](CC(=O)NCCc2ccccc2OC)C[C@@]2(C(=O)OC)CC(C)(C)CC=C12,/,/,/,-4%,/
Nc1ncnc2c1cnn2C1CCCCC1,-4%,15%,1%,-11%,1%
COC(=O)COc1ccc(/C=C2/NC(=O)N(CC(=O)OC)C2=O)cc1,-9%,14%,2%,2%,?
Cc1cc2n(n1)SC(Nc1ccc(F)cc1)N2 (stereo not drawn),?,-4%,?,0%,28µM*
O=C(NC(N1CCCCCC1)C(Cl)(Cl)Cl)c1ccccc1Cl (stereo not drawn),1%,2%,15%,-11%,11µM*
CN(C)c1ccc(/C=N/NC(=S)NCc2ccccc2)cc1,2.8µM*,27%,0.45µM*,24µM*,?
O=C1c2c(O)ccc(O)c2C(=O)c2c(NCCNCCO)ccc(NCCNCCO)c21,?,-58%,10µM*!,8%,?
CC(C)Oc1ccc(F)cc1-c1cc(C(=O)N2CCc3ccccc3C2)[nH]n1,/,/,/,-4%,/
O=C(Nc1cccc(Cl)c1)Nc1nccs1,9%,50µM*,-11%,2%,3%
O=C(Nc1nccs1)c1cc(-c2ccccn2)nc2c(Cl)cccc12,6.3µM*,0%,5µM*,-1%,/
O=C(NC(=S)Nc1ncccn1)c1ccc(F)cc1,-30%,16µM*,?,-12%,/
O=C(Nc1nnc(-c2ccccc2Cl)s1)c1ccccc1F,-1%,0%,-14%,1%,/
SMILES,VP16 counter,Sfp PPTase inh,RORg inh,PLK1 PBD inh,ALDH1A1 inh
COc1ccc(/C(C)=N/Nc2ncc(Cl)cc2Cl)c(O)c1,0.79µM*,13%,0.11µM*,-5%,1%
O=C(O)c1cccnc1SCc1cn2cc(Br)ccc2n1,5%,-6%,-2%,12µM*,13%
CCN(Cc1ccccc1)c1ccc(/C=N/N=C(N)N)cc1,?,?,?,-5%,?
CCOC(=O)/C(C(=O)Nc1ccc(Cl)cc1Cl)=C1/NC(C)(C)Cc2ccccc21,-10%,9%,21%,/,13µM*
CCNc1sc(C(=O)c2cccs2)c(N)c1C#N,-4%,45µM*,-4%,-17%,8.9µM*
CC(C)C(=O)NNC(=O)CN1CCN(c2nc(-c3ccccc3)cs2)CC1,0%,23%,3%,-11%,-5%
O=C(Nc1cc(Cl)cc(Cl)c1)C(c1ccccc1)N1CCCCC1 (stereo not drawn),-2%,1%,-5%[10 µM],-1%,?
CC(=O)Nc1sc(NC(=O)c2ccco2)nc1-c1cccs1,22%,20%,11%,-11%,/
